Reference: PubChem BioAssay (NCATS)
Records with an inconclusive call do not appear. Where a call stands in place of a potency, no number is given. Active and inactive are the calls of the source. The call rests on the fitted dose curve; in most records, active means well fitted inhibition curve with a large enough effect; inconclusive means small, poorly fitted or top-dose-only effect; inactive means flat fitted curve, though single readings scatter.

target: Calcium and integrin-binding protein 1 (Homo sapiens) (UniProt Q99828); experiment: Primary qHTS for Identification of Calcium Integrin Binding Protein 1 (CIB1) Competitor (AID 1508620); conditions: CIB1-GST / FITC-alphaIIb peptide fluorescence polarization; series mostly up to 57.7 µM;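 further: GST tagged CIB1 binding a fluorescein labelled alphaIIb integrin peptide tracer; top concentration of the series differs between compounds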
Description: Assay Provider: Ulhas P. Naik, PhD Sidney Kimmel Medical College Thomas Jefferson University, Philadelphia, PA Primary function of platelets is to maintain hemostasis. At the site of vascular injury, platelets adhere to adhesive proteins such as collagen and von Willebrand factor. Adherent platelets are activated and generate soluble platelet agonists such as thrombin, ADP and thromboxane A2. Following exposure of circulating platelets to these agonists, results in platelet shape change, granule secretion and activation of platelet integrin alphaIIb-beta3. Ligand binding to activated integrin alphaIIb-beta3 triggers outside-in signaling, leading to platelet aggregation, stabilization of platelet plug, and clot retraction. Upon atherosclerotic plaque rupture also causes platelet plug formation, which underlies a number of cardiovascular diseases such as myocardial infraction and stroke. A number of anti-platelet drugs such as aspirin, clopidogrel, prasugrel, vorapaxar, and eptifibatide are currently available to prevent the thrombotic complications. However, these anti-platelet agents have several limitations including inherent variability in individual responses, developing resistance, and serious bleeding side effects. For these reasons they are not suitable for long-term protection. Based on the experiences with current anti-platelet drugs, it appears that the most useful therapeutic approach is to intersect the secondary responses such as integrin outside-in signaling or recruitment of platelets by TxA2 and secreted ADP. Compounds, which can largely preserve the primary hemostatic function of platelets but inhibit secondary response will be most desired therapeutic agents for treatment of cardiovascular disease. CIB1 is a calcium integrin binding protein, which specifically interact with the alphaIIb subunit of integrin alphaIIb-beta3. Binding of CIB1 to alphaIIb regulates the outside-in signaling in platelets, which is needed for thrombus stabilization and thrombus growth. […] Therefore, we propose that discovery of a small molecule that can prevent the association of CIB1 and alphaIIb-beta3 will be a potential anti-platelet agent that can block the thrombus formation without undue effect on hemostasis. Reference: [1] Naik MU, Nigam A, Manrai P, et al. CIB1 deficiency results in impaired thrombosis: the potential role of CIB1 in outside-in signaling through integrin alpha IIb beta 3. J Thromb Haemost.
PROTOCOL TABLES SEQUENCE No. (1, 2, 3, etc.); […] (e.g., Cells, Incubation, Reagent, etc.); VALUE and DESCRIPTION. 1; Reagent; 3 uL; Protein or buffer (4/3x) 2; Compound; 46 nL; Control inhibitor / compound library 3; Time; 15 min; Room temperature incubation 4; Reagent; 1 uL; Fluorescent labeled peptide (4x) 5; Time; 1000 rpm; Centrifuge 6; Time; 15 min; Room temperature incubation 7; Detection; Ex 480/ Em 540; ViewLux Fluorescence Read NOTES (numbers refer to sequence above) 1; Protein Mixture: C1B1-GST (final concentrations of 1 uM). […] 3; Room temperature incubation. 4; Fluorescent Labeled Peptide: FITC-aIIb (final concentration of 100 nM). Sequence of alphaIIb peptide: Acetyl-[…]-FITC (purity is 95.83%). 5; Centrifuge 1000 rpm (164 g) for 15 seconds. 6; Room temperature incubation. 7; ViewLux Fluorescent Polization Read: excitation = 480(20) / emission = 540(25) S and P; FITC Dichroic mirror.

Calcium and integrin-binding protein 1 (Homo sapiens), sequence (Q99828 whole entry, looked up): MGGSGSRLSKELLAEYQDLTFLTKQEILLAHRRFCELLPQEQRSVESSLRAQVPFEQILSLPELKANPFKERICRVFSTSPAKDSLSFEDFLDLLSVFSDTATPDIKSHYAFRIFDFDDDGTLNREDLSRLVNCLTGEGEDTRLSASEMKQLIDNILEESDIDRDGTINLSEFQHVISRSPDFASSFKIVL

Row | Compound | Potency | activity change, negative = inhibition
1 | CC(=O)OC12CC(C)C(O)C1/C=C(/COC1OC(CO)C(O)C(O)C1O)CCC1C(/C=C(\C)C2=O)C1(C)C (stereo not given) | inactive | 
2 | C=C1C(=O)OC[C@H]2C(C(=O)O)=CC3CC(C)(C)C[C@@]132 (stereo not given in full) | inactive | 
3 | CC1(C)CC2C3=CCC4[C@@]5(C)CC[C@H](OC6OCC(O)C(OC7OC(CO)C(O)C(O)C7O)C6O)C(C)(C)C5CC[C@@]4(C)[C@]3(C)C[C@H](O)[C@@]2(CO)[C@H](OC(=O)c2ccccc2)C1 (stereo not given in full) | inactive | 
4 | COc1cc2c(c(OC)c1O)C(c1ccc(O)cc1)C1C(=O)OC3C(COC(=O)C1=C2)OC(CO)(OC1OC(COC(=O)/C=C/c2ccc(OC4OC(C)C(O)C(O)C4O)cc2)C(O)C(O)C1O)C3O (stereo not given) | inactive | 
5 | CCOC(=O)C(CCc1ccccc1)NC(C)C(=O)N1Cc2ccccc2CC1C(=O)O (stereo not given) | inactive | 
6 | CC1OC(O[C@H]2CC[C@@]3(C)C(CC[C@]4(C)C3CC=C3C5CC(C)(C)CC[C@]5(C(=O)OC5OC(CO)C(OC6OCC(OC7OCC(O)C(O)C7O)C(O)C6O)C(O)C5O)CC[C@]34C)C2(C)C)C(O)C(O)C1OC1OC(CO)C(O)C(OC2OC(CO)C(O)C(O)C2O)C1O (stereo not given in full) |  | -8.26% [at 12.4 µM] (inactive)
7 | C[C@@H](CC[C@@H]1[C@@]2(C)CCCC(C)(C)C2CC[C@@]1(C)O)CC(=O)O (stereo not given in full) | inactive | 
8 | CC1=CC(=O)CC(C)(C)[C@@]1(O)/C=C/C(C)O[C@@H]1O[C@H](CO)[C@@H](O)[C@H](O)[C@H]1O (stereo not given in full) | inactive | 
9 | Nc1ncnc2c1C(=O)N(c1ccc(C3CCC(CC(=O)O)CC3)cc1)CCO2 (stereo not given) | inactive | 
10 | C[C@@H]1O[C@@H](O[C@H]2[C@H](OC(=O)[C@]34CCC(C)(C)C[C@H]3C3=CCC5[C@@]6(C)C[C@@H](O)[C@@H](O)[C@@](C)(CO)C6[C@H](O)C[C@@]5(C)[C@]3(C)CC4)OC[C@H](O)[C@@H]2O)[C@H](O)[C@H](O)[C@H]1O[C@@H]1OC[C@@H](O)[C@H](O[C@H]2O[C@H](C)[C@@H](O)[C@H](O)[C@@H]2O)[C@H]1O (stereo not given in full) | inactive | 
11 | CC[C@@H]1[C@H]2CCCCN3C(=O)C[C@H]([C@@H]4[C@H]1OC(=O)[C@H]4C)[C@@H]23 | inactive | 
12 | C=C[C@@]1(C)CCC2=C([C@H]1OC(C)=O)[C@H](OC(C)=O)CC1[C@](C)(C(=O)OC)CC[C@H](OC(C)=O)[C@]21C (stereo not given in full) | inactive | 
13 | CC(C)CC(=O)O[C@@H]1O[C@H](CO)[C@@H](O[C@H]2O[C@H](C)[C@@H](N[C@H]3C=C(CO)[C@@H](O[C@H]4O[C@H](CO)[C@@H](O[C@H]5O[C@H](CO)[C@@H](O[C@H]6O[C@H](CO)[C@@H](O)[C@H](O)[C@H]6O)[C@H](O)[C@H]5O)[C@H](O)[C@H]4O)[C@H](O)[C@H]3O)[C@H](O)[C@H]2O)[C@H](O)[C@H]1O | inactive | 
14 | Cc1c(NC(=O)N2CCOCC2)ccc2c1c1ccccc1n2C(C)C | inactive | 
15 | C=C(COC(=O)CC(C)C)C1Cc2cc(C(C)=O)ccc2O1 (stereo not given) | inactive | 
16 | C=C1C(=O)OC2CC(COC(=O)C(C)C)=C(C(C)CCCOC(C)=O)[C@@H](OC(C)=O)C12 (stereo not given in full) | inactive | 
17 | CC1(C)C2CC[C@@]34CC(CC[C@H]3[C@]2(C)CC[C@@H]1O[C@@H]1O[C@H](CO)[C@@H](O)[C@H](O)[C@H]1O)[C@](C)(O)C4 (stereo not given in full) | inactive | 
18 | COc1cc(C2CC(=O)Nc3c2cc(Br)c2ccccc32)cc(OC)c1OC (stereo not given) | inactive | 
19 | CC1=CC23[C@H](C=C(C(=O)O)[C@@H]2COC(=O)[C@]3(O)CO)[C@@H]1C (stereo not given in full) | inactive | 
20 | C=C1[C@H](OC(C)=O)[C@H]2[C@@H](OC(=O)c3ccccc3)[C@@H](C)C[C@]2(O)[C@@H](OC(C)=O)[C@H](C)/C=C/C(C)(C)C(=O)[C@H](OC(C)=O)[C@H]1OC(C)=O | inactive | 

Row | Compound | Potency | activity change, negative = inhibition
21 | C[C@@H]1[C@H]2[C@H](O[C@@H]3O[C@H](CO)[C@@H](O)[C@H](O)[C@H]3O)OC=C(C(=O)O)[C@H]2C[C@@H]1OC(=O)/C=C/c1ccc(O)cc1 | inactive | 
22 | C=C1CC[C@H]2[C@@](C)(CCC(OC3OC(CO)C(O)C(O)C3O)[C@@]2(C)CO)C1C(=O)CC1=CCOC1=O (stereo not given in full) | inactive | 
23 | CC(C)C1CCC(C(=O)N[C@@H](Cc2ccccc2)C(=O)O)CC1 (stereo not given in full) | inactive | 
24 | CCC(=O)N1CCc2cc(OC)c(O)cc2C1 | inactive | 
25 | C[C@@H]1O[C@@H](O[C@H]2[C@H](OC(=O)[C@]34CCC(C)(C)C[C@H]3C3=CCC5[C@@]6(C)C[C@@H](O)[C@@H](O[C@@H]7O[C@H](CO)[C@@H](O)[C@H](O)[C@H]7O)[C@@](C)(CO)C6[C@H](O)C[C@@]5(C)[C@]3(C)CC4)OC[C@H](O)[C@@H]2O)[C@H](O)[C@H](O[C@@H]2OC[C@](O)(CO)[C@H]2O)[C@H]1O[C@@H]1OC[C@@H](O)[C@H](O[C@H]2O[C@H](C)[C@@H](O)[C@H](O)[C@@H]2O)[C@H]1O (stereo not given in full) |  | 5.13% [at 12.4 µM] (inactive)
26 | COc1ccc(N2CCN(CCCNC(=O)Cn3c(=O)c4cccn4c4c(C)ccnc43)CC2)cc1 | inactive | 
27 | C=C1C(O)CCC2(C)CC3(OC)OC(=O)C(C)=C3CC12 (stereo not given) | inactive | 
28 | CC(C)=C1C[C@@]2(C)C(=CC1=O)CC[C@@H](O)[C@@H]2C | inactive | 
29 | CC(C)=CCC[C@](C)(O[C@@H]1O[C@H](CO[C@@H]2O[C@@H](CO)[C@H](O)[C@H]2O[C@@H]2OC[C@@H](O)[C@H](O)[C@H]2O)[C@@H](O)[C@H](O)[C@H]1O)[C@H]1CC[C@]2(C)[C@@H]1[C@H](O)CC1[C@@]3(C)CC[C@H](O[C@@H]4O[C@H](CO)[C@@H](O)[C@H](O)[C@H]4O[C@@H]4O[C@H](CO)[C@@H](O)[C@H](O)[C@H]4O)C(C)(C)C3CC[C@]12C (stereo not given in full) |  | -3.93% [at 12.4 µM] (inactive)
30 | CCC(C)C(C(=O)O)N1Cc2c(OCC=C(C)C)c(C)c(OC)c(C(=O)O)c2C1=O (stereo not given) | inactive | 
31 | CCCCCOC(=O)Nc1nc(=O)n(C2O[C@H](C)[C@@H](O)[C@H]2O)cc1F (stereo not given in full) | inactive | 
32 | CC(C)[C@@H](C(=O)O)N1Cc2c(cc(O)c3c2O[C@]2(C3)[C@H](C)CCC3C(C)(C)[C@H](O)[C@H](O)C[C@@]32C)C1=O (stereo not given in full) | inactive | 
33 | OC[C@H]1O[C@@H](O[C@H]2[C@H](O)[C@@H](CO)O[C@@H](OCc3ccccc3)[C@@H]2O[C@@H]2OC[C@](O)(CO)[C@H]2O)[C@H](O)[C@@H](O)[C@@H]1O | inactive | 
34 | CC(NC(=O)CC(=O)O)C(=O)Nc1ccccc1C(N)=O (stereo not given) | inactive | 
35 | COc1ccccc1CN[C@H]1CCCN[C@H]1c1ccccc1 | inactive | 
36 | COc1cc(C)c(C(=O)O[C@@H]2[C@H](O)[C@@H](CO)O[C@H]2n2ccc(=O)[nH]c2=O)c(OC)c1 | inactive | 
37 | N#Cc1cccc(-c2c[nH]c3ncnc(N4CCOCC4)c23)c1 | inactive | 
38 | C=C1CCC2(OC1)OC1CC3C4CC=C5CC(O)CC(O[C@@H]6OC[C@H](OC(=O)C(O)C(C)CC)[C@H](O)[C@H]6O[C@@H]6O[C@@H](C)[C@H](O)[C@@H](O)[C@H]6O)C5(C)C4CCC3(C)C1C2C (stereo not given in full) | inactive | 
39 | CC(=O)/C=C/C1(O)C(C)(C)CC(O)CC1(C)O (stereo not given) | inactive | 
40 | CC(=O)OC[C@@]12C(=O)C[C@@H](C)[C@]3(C[C@@H](c4ccoc4)OC3=O)[C@H]1CC[C@H](OC(C)=O)[C@]21CO1 | inactive | 
